Test results as given in PubChem BioAssay (NCI).
Compounds without any hit were thinned out: in the full panel of roughly 83,000, 20% have a hit.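 The test compound was applied at a single concentration to cells in 96-well plates for 48 hours, and percent growth was recorded.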 The source made the active and inactive calls. How the source made its calls: active means growth percent below 10; inactive means the rest.

How the values were obtained:
Experiment in all cases: NCI-60 one-dose screen, 48 h (100 = growth as untreated, 0 = no growth, -100 = all killed)
Details in all cases: 10 µM unless noted
T-47D breast = test system: T-47D breast
BT-549 breast = test system: BT-549 breast
MDA-MB-435 melanoma = test system: MDA-MB-435 melanoma
SW-620 colon = test system: SW-620 colon
MCF7 breast = test system: MCF7 breast
HCT-116 colon = test system: HCT-116 colon
HCC-2998 colon = test system: HCC-2998 colon
KM12 colon = test system: KM12 colon

Measured: growth

C=C(C)[C@@H]1CC[C@]2(c3nnc(-c4ccncc4)o3)CC[C@]3(C)[C@H](CC[C@@H]4[C@@]5(C)CCC(=O)NC(C)(C)[C@@H]5CC[C@]43C)[C@@H]12
inactive: T-47D breast 100% | BT-549 breast 89.8% | MDA-MB-435 melanoma 101% | SW-620 colon 103% | MCF7 breast 92.9% | HCT-116 colon 88.8% | HCC-2998 colon 103% | KM12 colon 98.9%

Cc1ccc(-c2nc([P+](c3ccccc3)(c3ccccc3)c3ccccc3)c(N3CCOCC3)o2)cc1
inactive: HCC-2998 colon 14.1%
active: T-47D breast -20.4% | BT-549 breast -13% | MDA-MB-435 melanoma -6.62% | SW-620 colon 9.9% | MCF7 breast 2.74% | HCT-116 colon 1.88% | KM12 colon -22.4%

Cc1ccc2c(c1)c1nc3cc(C)c(C)cc3nc1n2CCN(C)C
active: MCF7 breast -6.81% | HCT-116 colon 8.95%
inactive: T-47D breast 23.2% | BT-549 breast 50.2% | MDA-MB-435 melanoma 16.1% | SW-620 colon 12.5% | HCC-2998 colon 32.9% | KM12 colon 21.7%

CC(=O)Cc1nsc(NC(=O)c2ccoc2COc2ccccc2)n1
inactive: T-47D breast 105% | BT-549 breast 94% | MDA-MB-435 melanoma 107% | SW-620 colon 105% | MCF7 breast 98.2% | HCT-116 colon 98% | HCC-2998 colon 103% | KM12 colon 100%

S=c1[nH]nc2ccccn12
inactive: T-47D breast 106% | BT-549 breast 110% | MDA-MB-435 melanoma 108% | SW-620 colon 105% | MCF7 breast 94.3% | HCT-116 colon 108% | HCC-2998 colon 102% | KM12 colon 116%

CCOc1ccc(NC(=O)c2ccoc2COc2ccccc2)cc1
inactive: T-47D breast 108% | BT-549 breast 109% | MDA-MB-435 melanoma 103% | SW-620 colon 104% | MCF7 breast 95.9% | HCT-116 colon 93.6% | HCC-2998 colon 109% | KM12 colon 98.8%

COc1ccc(/C=C/C(=O)NCCO)cc1
inactive: T-47D breast 89.8% | BT-549 breast 102% | MDA-MB-435 melanoma 104% | SW-620 colon 99.3% | MCF7 breast 94.8% | HCT-116 colon 101% | HCC-2998 colon 103% | KM12 colon 103%

C=C1C(=O)O[C@H]2[C@H]1CC/C(COC(=O)NCCc1c[nH]c3ccccc13)=C\CC[C@@]1(C)O[C@@H]21
active: T-47D breast -36.9% | BT-549 breast -12.9% | SW-620 colon -33.2% | MCF7 breast 6.64% | HCT-116 colon -89.1%
inactive: MDA-MB-435 melanoma 42% | HCC-2998 colon 94.7% | KM12 colon 89.6%

CCSc1sc(-c2ccc(C)cc2)nc1[P+](c1ccccc1)(c1ccccc1)c1ccccc1
active: T-47D breast -22% | BT-549 breast -19.1% | MDA-MB-435 melanoma -26.8% | SW-620 colon 4.99% | MCF7 breast -4.84% | HCT-116 colon -20.9% | HCC-2998 colon -23.1% | KM12 colon -63.2%

O=S(=O)(NCCCNc1cc(-c2cn(-c3ccccc3)nc2-c2cccc(O)c2)ccn1)c1ccc(F)cc1
active: HCC-2998 colon -34.8%
inactive: T-47D breast 14.8% | BT-549 breast 40.6% | MDA-MB-435 melanoma 38.9% | SW-620 colon 30.1% | MCF7 breast 27.2% | HCT-116 colon 23% | KM12 colon 24.2%

Cc1ccc2[nH]cc(-c3nc(-c4cn(C)c5ncccc45)cs3)c2c1
inactive: T-47D breast 41.5% | BT-549 breast 82.9% | MDA-MB-435 melanoma 79.3% | SW-620 colon 109% | MCF7 breast 55.1% | HCT-116 colon 74.9% | HCC-2998 colon 88.8% | KM12 colon 77.9%

CCCCC/C(=C\c1ccccc1)C1OC(C)C(C)O1 (configuration not stated)
inactive: T-47D breast 94.4% | BT-549 breast 95.7% | MDA-MB-435 melanoma 105% | SW-620 colon 103% | MCF7 breast 102% | HCT-116 colon 81.7% | HCC-2998 colon 102% | KM12 colon 98.8%

C[C@H]1OC(=O)/C=C/[C@@H](O)[C@@H](O)CCCCCCCC[C@@H]1O
inactive: T-47D breast 59.9% | BT-549 breast 105% | MDA-MB-435 melanoma 106% | SW-620 colon 102% | MCF7 breast 101% | HCT-116 colon 88.4% | HCC-2998 colon 102% | KM12 colon 101%

O=C1/C(=C\c2ccco2)SC(=S)N1CCc1ccc(O)cc1
inactive: T-47D breast 67.6% | BT-549 breast 87.2% | MDA-MB-435 melanoma 93.7% | SW-620 colon 109% | MCF7 breast 114% | HCT-116 colon 96.1% | HCC-2998 colon 116% | KM12 colon 85.5%

N#CC1=C(N)Oc2c(c(N)nn2-c2ccccc2)C1c1ccc(Cl)cc1 (configuration not stated)
inactive: T-47D breast 86.7% | BT-549 breast 81.5% | MDA-MB-435 melanoma 105% | SW-620 colon 98.1% | MCF7 breast 98.7% | HCT-116 colon 96.2% | HCC-2998 colon 113% | KM12 colon 104%

C#CCn1c2c(c3ccccc31)C[C@]1(C)[C@H]3CC[C@@H]4[C@@H]5C(=CCC[C@H]5C(=C)C)CC[C@@]4(C)[C@]3(C)CC[C@H]1C2(C)C
inactive: T-47D breast 106% | BT-549 breast 100% | MDA-MB-435 melanoma 102% | SW-620 colon 98.2% | MCF7 breast 95.7% | HCT-116 colon 101% | HCC-2998 colon 102% | KM12 colon 102%

COc1ccc2c(c1)C/C(=C\c1cc(-c3cc(OC)c(OC)c(OC)c3)n[nH]1)C2=O
inactive: T-47D breast 73.4% | BT-549 breast 85.2% | MDA-MB-435 melanoma 91.5% | SW-620 colon 91.1% | MCF7 breast 56.3% | HCT-116 colon 81.9% | HCC-2998 colon 102% | KM12 colon 85%

CC(C)=CCC[C@](C)(O)[C@H]1CC[C@]2(C)[C@@H]1CC[C@@H]1[C@@]3(C)C/C(=C/c4cccc([N+](=O)[O-])c4)C(=O)C(C)(C)[C@@H]3CC[C@]12C
inactive: T-47D breast 60.2% | BT-549 breast 97.1% | MDA-MB-435 melanoma 94.2% | SW-620 colon 72.6% | MCF7 breast 72.8% | HCT-116 colon 51.5% | HCC-2998 colon 85.7% | KM12 colon 86%

Cc1ccnc2c(OCc3ccccc3)cccc12
inactive: T-47D breast 72.8% | BT-549 breast 101% | MDA-MB-435 melanoma 90.2% | SW-620 colon 92% | MCF7 breast 38.3% | HCT-116 colon 92.4% | HCC-2998 colon 86.6% | KM12 colon 82.8%

O=c1[nH]ncc(Br)c1Br
inactive: T-47D breast 46.3% | BT-549 breast 83.2% | MDA-MB-435 melanoma 64.3% | MCF7 breast 23% | HCT-116 colon 15.2% | HCC-2998 colon 54% | KM12 colon 45.8%
active: SW-620 colon -80.3%

N=C(N)N=Nc1ccc(O)cc1
inactive: T-47D breast 98.8% [100 µM] | BT-549 breast 19.3% [100 µM] | MDA-MB-435 melanoma 80.4% [100 µM] | SW-620 colon 58.9% [100 µM] | HCT-116 colon 48% [100 µM] | HCC-2998 colon 54.6% [100 µM] | KM12 colon 89.7% [100 µM]
active: MCF7 breast 9.71% [100 µM]

O=S(=O)(NCCNc1cc(-c2cn(-c3ccccc3)nc2-c2cccc(O)c2)ccn1)c1ccc(Br)cc1
active: HCC-2998 colon -61.8%
inactive: T-47D breast 10.5% | BT-549 breast 45.6% | MDA-MB-435 melanoma 22.4% | SW-620 colon 32.4% | MCF7 breast 13% | HCT-116 colon 24% | KM12 colon 17.3%

N#C/C(=C\c1ccc(-c2ccc(Cl)cc2)o1)c1nc(-c2ccco2)cs1
active: T-47D breast -27.1%
inactive: BT-549 breast 103% | MDA-MB-435 melanoma 101% | SW-620 colon 98.5% | MCF7 breast 14.5% | HCT-116 colon 101% | HCC-2998 colon 46.3% | KM12 colon 67.3%

Cc1csc(Nc2nc(-c3ccc(Cl)cc3)nc(C(Cl)(Cl)Cl)n2)n1
inactive: T-47D breast 61.6% | BT-549 breast 97.1% | MDA-MB-435 melanoma 89.3% | SW-620 colon 78.6% | MCF7 breast 59.4% | HCT-116 colon 79.1% | HCC-2998 colon 70% | KM12 colon 79.6%

COc1ccc2c(c1)c(-c1nc(-c3c[nH]c4ncccc34)cs1)cn2C
inactive: T-47D breast 41.4% | BT-549 breast 72.8% | MDA-MB-435 melanoma 69.6% | SW-620 colon 83.3% | MCF7 breast 14.9% | HCT-116 colon 56.7% | HCC-2998 colon 83.1% | KM12 colon 24%

Cc1csc(Nc2nc(-c3cccc(Br)c3)nc(C(Cl)(Cl)Cl)n2)n1
inactive: T-47D breast 13.9% | BT-549 breast 85.4% | MDA-MB-435 melanoma 65.3% | SW-620 colon 52.6% | MCF7 breast 28.9% | HCT-116 colon 47.7% | HCC-2998 colon 16.1% | KM12 colon 27.7%

CC(Cc1ccco1)C(=O)NC(N)=O (configuration not stated)
inactive: T-47D breast 114% | BT-549 breast 106% | MDA-MB-435 melanoma 105% | SW-620 colon 104% | MCF7 breast 102% | HCT-116 colon 106% | HCC-2998 colon 105% | KM12 colon 105%

COc1cc2nc(Cl)nc(Nc3cccc(C(=O)/C=C/c4ccc(F)cc4)c3)c2cc1OC
inactive: T-47D breast 67.6% | BT-549 breast 61.4% | MDA-MB-435 melanoma 39.4% | MCF7 breast 23.8% | HCC-2998 colon 49.9% | KM12 colon 28.4%
active: SW-620 colon 2.24% | HCT-116 colon -41.2%

COc1ccc(C(=O)c2cc(OC)c(OC)c(OC)c2)cc1/C=C/C(=O)c1cc(OC)c(OC)c(OC)c1
inactive: T-47D breast 89.7% | BT-549 breast 86.8% | MDA-MB-435 melanoma 65.2% | SW-620 colon 92.9% | MCF7 breast 75.2% | HCT-116 colon 67.8% | HCC-2998 colon 100% | KM12 colon 86.6%
